From PubChem
Rows were chosen to be rich in hits. Some 18% of all compounds tested hit in one or more screens of this group.
VP16 counter: inhibits Gal4-VP16 luciferase reporter, ROR gamma counter-screen | Potency, µM (titrated, usually from 53.6 µM), for inactives: at the highest dose activity, negative = inhibition, hits mostly inhibitors | 310,000 tested, 3.5% active | AID 2546 | Drosophila S2 Gal4-VP16 UAS-luciferase, luminescence, 20 h;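 further: Gal4-VP16 expression switched on by copper sulfate through the metallothionein promoter; potency means the concentration at half of the fitted maximal effect; nearly all actives have a fitted effect of over 50% in size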
TDP1 cell noCPT: qHTS for Inhibitors of human tyrosyl-DNA phosphodiesterase 1 (TDP1): qHTS in cells in absence of CPT; Potency, µM (series often up to 46.2 µM), for the others: at the top dose activity change, negative = growth inhibition, hits mostly inhibitors; AID 686978, 2013; DT40 Tdp1-/- hTDP1 cells, no CPT, ATP luminescence, 48 h; 420,000 tested, 15% active; further: potency means the concentration at half of the fitted maximal effect; nearly all actives have a fitted effect of over 55% in size
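Readout: luminescence from CellTiter-Glo after 30 min in the dark at RT. Cells: DT40 Tdp1-/- with stable hTDP1, 400/well. Exposure: compounds alone, ≥48 hr, 37 °C.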
IL-1B inflam inh: blocks inflammasome-driven IL-1 beta release | THP-1 LPS/ATP IL-1B secretion, AlphaLISA, 16 h; stronger effect = lower value | activity change, % at 57.5 µM | 360,000 tested, 4.7% active | AID 743279; in the data active means activity change below about -50%; inconclusive means mostly about -30% to -49%
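Secreted IL-1B measured by AlphaLISA bead assay after 16 h compound exposure of THP-1 cells; compounds (final up to 57.5 uM) added 1 h before LPS (250 ng/mL) and ATP (1.25 mM) stimulation; lower signal means less secretion.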
TDP1 cell CPT: growth inhibition of DT40 Tdp1-/-;hTDP1 cells with camptothecin (screen for TDP1 inhibitors) | chicken DT40 Tdp1-/-;hTDP1 cells + 20 nM CPT, ATP luminescence, 48 h | Potency, µM (titrated, usually from 46.2 µM), for the others: top-dose activity change, negative = growth inhibition, most hits filed as inhibitors | 420,000 tested, 12% active | AID 686979; further: potency means the concentration at half of the fitted maximal effect; nearly all actives have a fitted effect of over 55% in size
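Cell growth measured by CellTiter-Glo luminescence after a minimum 48 h, 37 C compound exposure with 20 nM CPT in Tdp1-knockout DT40 cells stably expressing hTDP1, seeded 400/well; qHTS titration format.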
LDHA inh: blocks human lactate dehydrogenase A; 480,000 tested, 0.15% active; activity change, % (values are at about 110 or 230 µM); purified LDHA, NADH/diaphorase-resazurin fluorescence; stronger effect = lower value; P00338; AID 1347041; in the data active means activity change below about -30%; inconclusive means mostly about -25% to -30%;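 further: plate controls were DMSO wells for no effect and wells without enzyme for full effect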
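Human LDH5 at 2 nM final in Tris HCl pH 7.4 with 0.06 mM NADH and 0.2 mM pyruvate, reacted 5 minutes at room temperature. Remaining NADH coupled via diaphorase/resazurin; resorufin fluorescence read at 0 and 20 minutes, normalized to enzyme-free and DMSO wells.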
RORgamma inh: ROR gamma (mouse) transcription inhibition; Potency, µM (titrated, usually from 53.6 µM), without a hit: top-dose activity change, negative = inhibition, usual class: inhibitors; Drosophila S2 Gal4-RORgamma UAS-luciferase reporter, 20 h; 310,000 tested, 5.4% active; AID 2551; P51450; further: potency means the concentration at half of the fitted maximal effect; nearly all actives have a fitted effect of over 60% in size
Target sequence (P51450 whole entry, looked up, the tested form may be a part): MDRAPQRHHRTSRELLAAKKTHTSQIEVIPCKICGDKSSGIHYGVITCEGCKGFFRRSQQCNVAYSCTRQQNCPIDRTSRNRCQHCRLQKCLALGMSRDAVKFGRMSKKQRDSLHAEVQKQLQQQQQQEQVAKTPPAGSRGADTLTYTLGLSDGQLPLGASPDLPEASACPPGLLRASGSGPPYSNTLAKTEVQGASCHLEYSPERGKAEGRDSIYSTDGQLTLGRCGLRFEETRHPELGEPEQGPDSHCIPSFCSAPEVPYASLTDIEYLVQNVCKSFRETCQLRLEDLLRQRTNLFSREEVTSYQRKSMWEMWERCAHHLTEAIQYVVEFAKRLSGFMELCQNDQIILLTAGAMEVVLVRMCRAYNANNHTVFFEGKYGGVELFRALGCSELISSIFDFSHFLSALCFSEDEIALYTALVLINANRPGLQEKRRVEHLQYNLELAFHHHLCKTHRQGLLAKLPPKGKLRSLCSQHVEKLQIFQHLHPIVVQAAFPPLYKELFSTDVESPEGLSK
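Read-out: Photinus luciferase luminescence; inhibitors lower reporter signal. Insect Schneider cells with Gal4-ROR gamma fusion under metallothionein promoter, UAS reporter; 700 uM final copper sulfate induction, 20 hr, ambient temperature.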
The depositor's hits bear a star; u = inconclusive; x = not tested or not shown; [ ] = remark or other dose. Unless noted, the call rests on the fitted dose curve; in most records, active means well fitted curve in the direction sought with a large enough effect; inconclusive means small, poorly fitted or top-dose-only effect, or another doubt; inactive means no such curve, though single readings can be large; an effect the other way counts as inactive or inconclusive. Unless noted, on the % scale 0 is the no-effect control and ±100 the full control effect.

SMILES | VP16 counter | TDP1 cell noCPT | IL-1B inflam inh | TDP1 cell CPT | LDHA inh | RORgamma inh
O=C(NC(=S)Nc1ccccc1N1CCOCC1)c1ccccc1F | 20µM* | u | -8 | u | -6 | 13µM*
C=CCOC(=O)C1=C[C@@H](c2ccc(C(F)(F)F)cc2)[C@H](CCCO)[C@@H](OCC)O1 | -10% | 12µM* | 6 | 23µM* | 1 | 20%
O=C(CCc1ncc(-c2ccccc2)o1)Nc1ccn[nH]1 | x | x | x | x | -7 | x
CCOC(=O)N1CCN(C(=O)C2CCC(CNS(=O)(=O)c3ccc(Cl)cc3)CC2)CC1 (stereo unspecified) | -7% | u | 10 | u | -6 | 33%
COc1ccc(-c2cc(C(F)(F)F)nc(SCC(=O)N3CCCCC3C)n2)cc1OC (stereo unspecified) | x | u | x | u | -4 | x
CNC(=O)c1ccc(NC(=O)c2nsc3ccccc23)cc1 | x | u | x | -10% | -14 | x
O=c1c(-c2cccc(F)c2)nc2cncnc2n1Cc1ccc(F)cc1 | u | -2% | x | 14% | x | u
CCOC(=O)c1cccc(Nc2c3c(nc4ccccc24)CCC3)c1 | x | 13µM* | x | u | -4 | x
COc1cccc(N(C(=O)c2ccco2)c2nc(-c3sc(NC(=O)c4ccco4)nc3C)cs2)c1 | -4% | 15µM* | 3 | 15µM* | 2 | 36%
COC(CNc1nc(Nc2ccc(F)cc2)c2cnn(-c3ccccc3)c2n1)OC | x | x | x | x | 2 | x
Cn1cc(/C=N/NC(=O)c2ccccc2O)c2ccccc21 | 0.89µM* | u | -12 | u | 1 | 0.56µM*
COc1ccc(/C(C)=N/OC/C(O)=C(\C#N)c2nc3ccccc3[nH]2)cc1 | -1% | 0% | 22 | -22% | 3 | u
Cc1nn(-c2ccc(N3CCCC3)nn2)c(C)c1CCC(=O)N1CCN(c2ccc(F)cc2)CC1 | x | u | x | 15µM* | 2 | x
Cn1nc(-c2ccc(Cl)cc2)c2cc(C(=O)NCCN3CCOCC3)sc21 | -8% | u | -18 | -22% | 0 | -14%
COc1ccc(-c2ccc(SCc3ccccn3)nn2)cc1OC | -4%[10 µM] | u | -56* | 13µM* | 4 | 17%
O=C(Nc1cc(C(=O)N2CCN(c3ccccc3)CC2)ccc1Cl)c1cccs1 | x | u | u | u | -6 | x
Cc1ccc2[nH]c(=O)c3cc(C(=O)NCc4ccccc4Cl)sc3c2c1 | x | x | x | x | -1 | x
Cc1ccccc1OCC(O)COc1ccccc1C | x | 21µM* | 0 | u | -6 | x
O=C(Nc1ccc(C(=O)N2CCCCC2)cc1)c1nsc2ccccc12 | x | 21µM* | x | 21µM* | -2 | x
O=C(O)CSc1ncnc2sc(-c3ccccc3)cc12 | -18% | -4% | -4 | -2% | -13 | 8%
O=C(Cn1c(=O)oc2cc(S(=O)(=O)NCc3ccccc3)ccc21)N1CCCC1 | 0% | -9% | 16 | -13% | -7 | 35%
COC(=O)c1ccc(N2CCN(S(=O)(=O)c3ccc(Br)cc3)CC2)c([N+](=O)[O-])c1 | -6% | u | -18 | u | -4 | 31%
CCCCN(C)CCCNC(=O)c1cn(CC)c2ccc(S(=O)(=O)N3CCc4ccccc4C3)cc2c1=O | -7% | 23µM* | -63* | 21µM* | -3 | 12%
Cc1cccc(NC(=O)CSc2nc3ccccc3nc2N2CCCCC2)c1C | x | 12µM* | x | 23µM* | -4 | x
Cc1ccc(C2C3CN(C(C)C)CC=C3C(C#N)=C(N)C2(C#N)C#N)cc1 (stereo unspecified) | 16% | 13µM* | -3 | 16µM* | 9 | -17%
SMILES | VP16 counter | TDP1 cell noCPT | IL-1B inflam inh | TDP1 cell CPT | LDHA inh | RORgamma inh
COc1ccc(CNC(=O)C2CCN(c3nc4ccc(C)cc4[nH]3)CC2)cc1 | x | 10µM* | x | u | -4 | x
COc1cccc(CNC(=O)C2CCN(c3nc4ccc(Cl)cc4[nH]3)CC2)c1 | x | u | x | 21µM* | -8 | x
Cc1cccc(NC(=O)c2ccc(N3CCOCC3)c([N+](=O)[O-])c2)n1 | -1% | u | -29 | u | -11 | 33%
FC(F)(F)c1ccc(-c2cccc3c2C2CC3CCN2Cc2ccc3c(c2)OCO3)cc1 (stereo unspecified) | x | 16µM* | 8 | u | 0 | x
Cc1ccc(C(=O)COC(=O)c2cccc(Oc3ccc(C#N)c(C#N)c3)c2)cc1 | x | x | x | x | 20 | x
COc1ccccc1NC(C)C(=O)c1c[nH]c2ccccc12 (stereo unspecified) | x | u | x | 11µM* | 3 | x
COc1ccc(NC(=S)NC(NC(=O)c2cccc(Cl)c2)C(Cl)(Cl)Cl)c([N+](=O)[O-])c1 (stereo unspecified) | u | u | -60* | u | 1 | u
CN(CC(=O)Nc1ccccc1Cl)C(=O)c1nn(-c2ccccc2)c2c1CCC2 | x | x | x | x | 5 | x
O=C(NCc1ccccc1Br)c1cnc2sc(N3CCCCCC3)nn2c1=O | x | 4.1µM* | x | 23µM* | -8 | x
Cc1ccc(-n2c(C)n[nH]c2=S)cc1C | u | 0% | 11 | 3% | -10 | 11µM*
O=C1c2cccc3cccc(c23)C(=O)N1c1ccc(O)cc1 | -2% | 5% | -2 | -1% | -21 | -14%
CC(C(=O)Nc1ccccc1C(F)(F)F)n1nc(-c2ccccc2)c2c(c1=O)CCCC2 (stereo unspecified) | x | 16µM* | x | u | 2 | x
NC1(C(=O)O)CCC(c2ccccc2)CC1 (stereo unspecified) | x | x | x | x | -1 | x
O=C(CN1CCOCC1)Nc1ccc(OC(F)(F)F)cc1 | -1% | -11% | 12 | -5% | -18 | 9%
O=C(CSC1CCCC1)NCCc1cccs1 | x | x | x | x | 4 | x
